SW480 rereplic: induces DNA re-replication in SW480 colon adenocarcinoma cells. SW480 DNA re-replication, Hoechst DNA content imaging, 48 h. Potency, µM (series often up to 46.1 µM), for the others: top-dose re-replication activation, most hits filed as activators. actives 1.8% (n = 340,000); further: potency means the concentration at half of the fitted maximal effect; % of control where 0% means no effect; nearly all actives have a fitted effect of over 55% in size
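Quantitative HTS format with DMSO vehicle controls; 48 hr drug incubation at 37 C, then 40 min Hoechst staining and scanning imager measurement at 405 nm excitation.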
BCR signal inh: chronic active BCR signaling inhibition | ABC-DLBCL IkBa-CBG/CBR reporter, luminescence ratio, 4 h | Potency, µM (top dose mostly 46.1 µM), inactives show at the top dose activity change, negative = inhibition, usual class: inhibitors | actives 0.05% (n = 340,000); active means well fitted inhibition curve with a large enough effect in the signal ratio, with a control signal flat, not every such curve was filed as active; inconclusive means small, poorly fitted or top-dose-only effect, or effect the other way, or a change in a side signal; the % refers to the signal ratio;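 further: potency means the concentration at half of the fitted maximal effect; plate controls were basal doxycycline-induced cells for no effect and cells given 10 µM MG132 for full effect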
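TMD8 human ABC-DLBCL cells with doxycycline-inducible IκBα–green luciferase fusion and unfused red luciferase, in 0.5% FBS medium; compounds up to 46 uM, 4 h at 37C. Green/red luminescence ratio, filter-overlap corrected, fitted to concentration-response curves.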
DT40 TDP1 CPT: DT40-hTDP1 cell growth loss with CPT. chicken DT40 Tdp1-/-;hTDP1 cells + 20 nM CPT, ATP luminescence, 48 h. Potency, µM (titrated, usually from 46.2 µM), without a hit: at the highest dose activity change, negative = growth inhibition, most hits filed as inhibitors. actives 12% (n = 420,000). AID 686979; further: potency means the concentration at half of the fitted maximal effect; on the % scale 0 is the no-effect control and ±100 the full control effect; nearly all actives have a fitted effect of over 55% in size
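Chicken DT40 Tdp1-/- cells complemented with human TDP1, 400 cells/well, exposed to compounds plus 20 nM camptothecin for at least 48 h at 37 C; viability read as ATP content by CellTiter-Glo luminescence.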
IL1B secr inh: inflammasome signaling inhibition, IL-1 beta readout; THP-1 LPS/ATP IL-1B secretion, AlphaLISA, 16 h; active compounds read low; activity change, % at 57.5 µM; actives 4.7% (n = 360,000); in the data active means activity change below about -50%; inconclusive means mostly about -30% to -49%; further: on the % scale 0 is the no-effect control and ±100 the full control effect
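THP-1 cells pretreated 1 hr with compounds (up to 57.5 uM final), then stimulated with LPS (250 ng/mL final) plus ATP (1.25 mM final); secreted IL-1B measured by AlphaLISA after 16 hr, decreased signal indicating inhibition.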
TDP1 cell noCPT: qHTS for Inhibitors of human tyrosyl-DNA phosphodiesterase 1 (TDP1): qHTS in cells in absence of CPT; DT40 Tdp1-/- hTDP1 cells, no CPT, ATP luminescence, 48 h; Potency, µM (series often up to 46.2 µM), inactives show top-dose activity change, negative = growth inhibition, most hits filed as inhibitors; actives 15% (n = 420,000); AID 686978, 2013; further: potency means the concentration at half of the fitted maximal effect; on the % scale 0 is the no-effect control and ±100 the full control effect; nearly all actives have a fitted effect of over 55% in size
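Growth kinetics read by CellTiter-Glo luminescence after ≥48 hr at 37 °C. Cells: DT40 Tdp1-/- stably carrying human TDP1, 400 per well, compound exposure in the absence of CPT (DMSO vehicle).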
MCF10A rereplic: DNA re-replication induction in MCF 10a cells; Potency, µM (doses to about 46.1 µM), without a hit: top-dose activity, positive = re-replication, usual class: activators; AID 624296; MCF 10A DNA re-replication, Hoechst nuclear intensity, 48 h; actives 2.9% (n = 350,000); further: potency means the concentration at half of the fitted maximal effect; % of control where 0% means no effect; nearly all actives have a fitted effect of over 50% in size
Starred values were filed as active, the others as inactive; ? = inconclusive; nt = not tested or not shown; [ ] = another dose, or the depositor's remark. Only some compounds are listed: those with a hit (about 19% of all), similar ones and a draw of the others. Unless noted, the call rests on the fitted dose curve; in most records, active means well fitted curve in the direction sought with a large enough effect; inconclusive means small, poorly fitted or top-dose-only effect, or another doubt; inactive means no such curve, though single readings can be large; an effect the other way counts as inactive or inconclusive.

SMILES | SW480 rereplic | BCR signal inh | DT40 TDP1 CPT | IL1B secr inh | TDP1 cell noCPT | MCF10A rereplic
CC(=O)OC(C)C1C2=C(C(=O)CC1(C)O)C(=O)c1c(ccc(-c3ccc4c(c3O)C(=O)C3=C(C4=O)C(C(C)OC(C)=O)C(C)(O)CC3=O)c1O)C2=O (centres undefined) | 16% | nt | 1.2µM* | 5 | 1.5µM* | 14%
CC(=O)c1cccc(NS(=O)(=O)c2cc(-c3onc(C)c3C)ccc2C)c1 | nt | nt | ? | nt | -20% | nt
O=C(Nc1ccccc1-c1nc2ccccc2[nH]1)c1ccc(S(=O)(=O)N2CCCCC2)cc1 | 5% | 1% | -23% | -10 | -26% | ?
CCc1ncc(CN2CCC(C(=O)Nc3cccc(-c4cscn4)c3)CC2)cn1 | 14% | -4% | ? | -3 | ? | 2%
O=C(Nc1ccc2ncccc2c1)Nc1ccc2ncccc2c1 | -8% | ? | 21µM* | nt | 8.2µM* | -5%
CCCc1nnc(NC(=O)CCC(=O)NC2CCCCCC2)s1 | -1% | 1% | -4% | 5 | 8% | -2%
S=C(NCc1ccccc1)NC1CCCc2ccccc21 (centres undefined) | -1% | -4% | ? | -57* | ? | 0%
Cc1ccc(CNC(=O)C2CCN(C(=O)c3ccc(-n4ccc5ccccc54)s3)CC2)cc1 | nt | nt | -27% | nt | ? | nt
CCOC(=O)c1nnc(-c2ccccc2)o1 | -4% | -8% | -11% | 0 | 7% | 7%
Cn1c(-c2ccc3c(c2)OCO3)cnc1NCc1ccccc1Cl | -68% | ? | ? | -17 | 15µM* | 5%
COc1ccc(/C=C/CN2CCC(C(=O)NC(c3ccc(F)cc3)c3ccc4ccccc4n3)CC2)cc1 (centres undefined) | nt | nt | 18µM* | ? | 21µM* | nt
CSc1ccccc1C(=O)NCC1Cc2cccc(-c3ncccc3C)c2O1 (centres undefined) | nt | nt | -8% | nt | -23% | nt
CC12CCC(C/C1=N\N=C1\NC(=O)/C(=C\c3cccc(Br)c3)S1)C2(C)C (centres undefined) | 11% | ? | ? | -68* | ? | 18µM*
CN1CC(=O)N(CC(=O)Nc2cccc(C#N)c2)c2ccccc2C1=O | nt | 0% | -2% | nt | 24% | nt
NNC(=O)c1ccc(Cn2cccn2)o1 | 2.3µM* | ? | 16% | 14 | -15% | ?
Cc1cc2ccccc2n1CCNC(=O)C1CC1 | 0% | 2% | 15µM* | -22 | -21% | -1%
Cc1ccc(C(=O)c2oc3ccccc3c2NC(=O)c2cc(-c3ccccc3O)n[nH]2)cc1 | 18µM* | ? | 26µM* | -3 | 10µM* | 9.2µM*
N#CC1=C(N)SC(N)=C(C#N)C1c1ccc([N+](=O)[O-])cc1 | -1% | -1% | 15µM* | -18 | ? | 28%
O=C1CN(C(=O)c2cc3ccccc3oc2=O)C(c2ccc(F)cc2)c2cc(F)ccc2N1 (centres undefined) | 0% | -11% | ? | -13 | -15% | 3%
O=C(Nc1ccccc1N1CCN(c2ccccc2)CC1)C12CC3CC(CC(C3)C1)C2 | -5% | 3% | ? | 8 | 21µM* | 7%
COc1ccccc1C(=O)NNC(=O)c1ccc(Br)o1 | -4% | ? | -9% | 3 | -24% | 1%
CCc1nc2ccccc2n1CCc1ccccc1 | 4% | 11% | -29% | -8 | ? | ?

From PubChem BioAssay
